# Results from PubChem BioAssay AID2685 (National Center for Advancing Translational Sciences (NCATS), 2010).
# Screen size: about 320,000 compounds; about 2,100 (0.66%) were called active. Roughly 53% stayed inconclusive and do not appear here. The call rests on the fitted dose curve; in most records, active means well fitted inhibition curve with a large enough effect in the signal ratio, with a control signal flat (not every such curve was filed as active); inconclusive means small, poorly fitted or top-dose-only effect, or effect the other way, or a change in a side signal; inactive means flat fitted curve, though single readings scatter; the % refers to the signal ratio. For the sample, actives were picked, then their nearest neighbours and some compounds at random.
# Assay: qHTS Assay for Lipid Storage Modulators in Drosophila S3 Cells;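 on cell number change: cells counted by Cell Tracker Red CMTPX staining in the red channel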; on lipid storage change, negative = inhibition: on the % scale 0 is the no-effect control and ±100 the full control effect
# Settings: BODIPY lipid droplet fluorescence, 18-24 h, cells fed with added oleic acid; cell number change: measured here: cell count max response; series mostly up to 46.1 µM; lipid storage change, negative = inhibition: at the top concentration
# In short: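 Drosophila S3 cells got compounds at several concentrations plus oleic acid (400 uM solution). Laser-scanning cytometry with 488 nm excitation read lipid droplets at 500-530 nm and cells at 575-640 nm. Percent activity was relative to 20 uM Triacsin C.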
# Potency means the concentration at half of the fitted maximal effect.
SMILES,"lipid storage change, negative = inhibition",cell number change,outcome,Potency
CNS(=O)(=O)c1cccc2cccnc12,11.3% [at 9.22 µM] (inactive),10%,,
CCC(=O)Nc1ccc(NC(=O)CSc2nnnn2-c2ccc3c(c2)OCCO3)cc1,7.85% (inactive),5.29%,,
CN1CCC(NC(=O)Nc2ccc(Br)cc2)CC1,,-12.5%,inactive,
Cc1cc(C(=O)N/N=C/c2cccn2C)no1,3.68% (inactive),6.61%,,
Cc1cc(C(=O)CN2C(=O)C(=O)N(C3CCCC3)C2=O)c(C)n1CCc1ccc(F)cc1,,-15.3%,,20.6 µM (active)
CC(=O)/C=C\c1ccccc1OC(=O)c1cc2ccccc2oc1=O,,-9.71%,inactive,
Cc1ccc(-c2ccc(=O)n(CCC(=O)N3CCN(Cc4ccccc4)CC3)n2)cc1,,,inactive,
CCOC(=O)c1c(-n2cccc2)sc2c1CCCC2=O,-18.3% (inactive),-2.93%,,
COCc1nnc(NC(=O)CSc2ccccc2)s1,7.39% (inactive),-1.84%,,
O=C(COc1ccccc1)NC(NC(=S)Nc1ccccc1C(=O)O)C(Cl)(Cl)Cl (stereo not drawn),0.637% (inactive),-4.52%,,
CSC1=NCCN1C(=O)c1c(F)cccc1F,3% (inactive),10.5%,,
COc1ccc(CN2CCSCC2)cc1C,,8.44%,,23.1 µM (active)
CC(CNC(=O)Cn1ccc2cc(S(=O)(=O)N3CCCC3)ccc21)c1ccccc1 (stereo not drawn),,5.34%,inactive,
COc1ccc(C(=O)N2CCc3ccc(NC(=O)c4ccccn4)cc3C2)cc1F,,5.43%,,7.31 µM (active)
C=C(C)Cn1c(CCNC(=O)c2ccco2)nc2ccccc21,,15.2%,,0.517 µM (active)
COc1ccc(OCCC(=O)OCC(=O)Nc2ccc(S(=O)(=O)N3CCOCC3)cc2)cc1,-12.5% (inactive),-18.9%,,
CCc1ccc(N(CC(=O)NC(C)C)C(=O)CCC(=O)Nc2ccccn2)cc1,13.9% (inactive),-21%,,
Cc1cc(C)n(-c2nnc(C)n2/N=C/c2ccccc2O)n1,,-5.58%,,18.4 µM (active)
COc1cccc(-c2cc(C(=O)Nc3ccc(OC)c(OC)c3)no2)c1,5.84% (inactive),-25.5%,,
CC1(C)CC(=O)C=C(NCCc2ccc(S(N)(=O)=O)cc2)C1,,7.43%,,29.1 µM (active)
COCC(=O)Nc1nnc(COc2ccc(Cl)cc2)s1,1.56% (inactive),-17.4%,,
Cn1nnc(NC(=O)c2ccccc2)n1,-4.09% (inactive),-11.2%,,
O=C(CNC(=O)COc1ccccc1)NCc1ccccc1F,-0.841% (inactive),0.16%,,

SMILES,"lipid storage change, negative = inhibition",cell number change,outcome,Potency
CCN1CCN(Cc2ccc(NC(=O)c3ccc(C)c(NC(=O)c4ccnnc4)c3)cc2C(F)(F)F)CC1,,,inactive,
COCc1cc(C)nc(SCC(=O)Nc2ccccc2N2CCOCC2)c1C#N,,-22.4%,,13 µM (active)
O=S(=O)(Nc1cccc(-n2cnnn2)c1)c1cc(Br)ccc1Br,,-10.7%,,20.6 µM (active)
CC(NC(=O)C1CCC1)c1ccccc1 (stereo not drawn),,,inactive,
O=C(CN(Cc1ccc(F)cc1)C(=O)c1csnn1)NC1CCCC1,,10.5%,inactive,
COc1ccc(OCCCC(=O)Nc2cccc([N+](=O)[O-])c2)cc1,-0.331% (inactive),10.1%,,
Cc1cc(-n2c(C)cc(C(=O)COc3ccc4ccc(=O)oc4c3)c2C)no1,-4.04% (inactive),-3.86%,,
O=c1c2ccccc2nc(SCc2nc3ccccc3s2)n1CCCO,0.263% (inactive),-14.5%,,
CCOC(=O)c1nc2sc(C)c(C)c2c(=O)[nH]1,5.14% (inactive),-3.45%,,
Cc1ccc(C2NC(c3ccc(C)cc3)C([N+](=O)[O-])C(C)(C)C2[N+](=O)[O-])cc1 (stereo not drawn),8.05% (inactive),-8.86%,,
CCn1cc(CN2CCC(Oc3ccc(C(=O)N4CCCCC4)cc3)CC2)cn1,-6.41% (inactive),,,
O=C(Nc1ccccc1)C1C(c2ccccc2)C1(Cl)Cl (stereo not drawn),-7.1% (inactive),-2.33%,,
Cc1nn(C)cc1-c1csc(N)n1,-5.77% (inactive),19%,,
CC(=O)N1CCCc2cc(S(=O)(=O)Nc3ccc(C)cc3C)ccc21,-5.87% (inactive),19.8%,,
O=C(c1ccccc1)N1CCN=C1SCc1ccc([N+](=O)[O-])cc1,0.791% (inactive),12%,,
S=C(NCc1ccccc1)N1CCn2cccc2C1c1ccncc1 (stereo not drawn),5.38% (inactive),5.96%,,
Cc1ccc(F)c(NC=C2C(=O)OC(C)(C)OC2=O)c1,9.5% (inactive),-13.4%,,
O=C(CCC(=O)N(CC(=O)NC1CCCC1)Cc1ccccc1)Nc1nccs1,,6.76%,,3.66 µM (active)
COc1ccc(-c2nc(CS(=O)(=O)CC(=O)NCc3cccc(OC)c3OC)c(C)o2)cc1,1.65% (inactive),10.4%,,
COc1ccc(-c2nc(SC(C)C(=O)Nc3ccc(NC(C)=O)cc3)n[nH]2)cc1 (stereo not drawn),,32.4%,inactive,
CCCCCn1c(CN2CCN(Cc3ccccc3)CC2)nc2c1c(=O)[nH]c(=O)n2C,13.4% (inactive),-7.44%,,
Nc1nc(/C=C/c2cccnc2)nc(-c2ccccc2O)n1,-12.8% (inactive),-9.25%,,
COc1ccc2[nH]c(=O)c(CN(CCN(C)C)C(=O)NCc3ccccc3)cc2c1,,17.8%,inactive,
